The supplement of paper PMC6089552
In all, about 3,200 compounds went through this assay and about 300 (9.4%) showed activity. The full list was thinned out, with actives kept by preference.

Test system: A673/TR/shEF
Experiment: cell viability (LOESS-normalised, relative to median of negative controls) (log2 ratio); higher = more viable cells (less compound effect), active = hit call of the paper (over 3 MAD below the median)
Details: treatment time: 72 h
How it was run: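 Doxycycline, present or absent from 24 h before compounds, was used to induce EWS-FLI1 shRNA knockdown in A673/TR/shEF Ewing sarcoma cells at 1,500 per well in 384-well plates. Cells then received library compounds at two or more concentrations, or DMSO controls, for three days. Viability was measured by CellTiter-Glo luminescence on an Envision reader, and per-plate LOESS correction, division by the negative-control median and log2 transformation followed.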

[1] = 0.25 µM, library screen: screen1, EWS-FLI1 expression: high (no doxycycline)
[2] = 0.25 µM, library screen: screen1, EWS-FLI1 expression: low (doxycycline-induced shRNA knockdown)
[3] = 0.25 µM, library screen: screen2, EWS-FLI1 expression: high (no doxycycline)
[4] = 0.25 µM, library screen: screen2, EWS-FLI1 expression: low (doxycycline-induced shRNA knockdown)
[5] = 2.5 µM, library screen: screen1, EWS-FLI1 expression: high (no doxycycline)
[6] = 2.5 µM, library screen: screen1, EWS-FLI1 expression: low (doxycycline-induced shRNA knockdown)
[7] = 2.5 µM, library screen: screen2, EWS-FLI1 expression: high (no doxycycline)
[8] = 2.5 µM, library screen: screen2, EWS-FLI1 expression: low (doxycycline-induced shRNA knockdown)
[9] = 0.103 µM, library screen: screen3, EWS-FLI1 expression: high (no doxycycline)
[10] = 0.103 µM, library screen: screen3, EWS-FLI1 expression: low (doxycycline-induced shRNA knockdown)
[11] = 0.308 µM, library screen: screen3, EWS-FLI1 expression: high (no doxycycline)
[12] = 0.308 µM, library screen: screen3, EWS-FLI1 expression: low (doxycycline-induced shRNA knockdown)
[13] = 0.926 µM, library screen: screen3, EWS-FLI1 expression: high (no doxycycline)
[14] = 0.926 µM, library screen: screen3, EWS-FLI1 expression: low (doxycycline-induced shRNA knockdown)
[15] = 2.8 µM, library screen: screen3, EWS-FLI1 expression: high (no doxycycline)
[16] = 2.8 µM, library screen: screen3, EWS-FLI1 expression: low (doxycycline-induced shRNA knockdown)
[17] = 8.3 µM, library screen: screen3, EWS-FLI1 expression: high (no doxycycline)
[18] = 8.3 µM, library screen: screen3, EWS-FLI1 expression: low (doxycycline-induced shRNA knockdown)
[19] = 25 µM, library screen: screen3, EWS-FLI1 expression: high (no doxycycline)
[20] = 25 µM, library screen: screen3, EWS-FLI1 expression: low (doxycycline-induced shRNA knockdown)

Measured: cell viability (log2)

Cc1nc2ccccn2c(=O)c1CCN1CCC(C(=O)c2ccc(F)cc2)CC1
inactive: [1] 0.119 | [2] 0.184 | [3] 0.229 | [4] 0.127 | [5] 0.124 | [6] 0.101 | [7] 0.243 | [8] 0.107

O=C(c1ccc(F)cc1)C1CCN(CCn2c(=O)[nH]c3ccccc3c2=O)CC1
active: [3] -0.282 | [4] -0.245 | [7] -2.12 | [8] -2.83

COc1ccc2c(c1)CC[C@@H]1[C@@H]2CC[C@]2(C)[C@@H](NCCCCCCN3C(=O)CCC3=O)CC[C@@H]12
inactive: [3] 0.149 | [4] 0.104 | [7] 0.246 | [8] 0.108

COc1cccc2c(C)cc(=O)[nH]c12
inactive: [1] 0.0638 | [2] 0.0801 | [5] 0.144 | [6] 0.0702

C[C@@H]1CCC2[C@@H](C)[C@@H](O)O[C@@H]3OC4(C)CC[C@@H]1[C@@]23OO4 (stereo not given in full)
inactive: [1] 0.104 | [2] 0.00583 | [5] 0.029 | [6] -0.122

CN(C)c1ccc(C=C2SC(=S)N(c3ccc(F)cc3)C2=O)cc1
inactive: [1] 0.0645 | [2] 0.154 | [5] 0.09 | [6] 0.192

C=CC(C)(C)c1c2c(c(O)c3c(=O)c4ccc(O)c(O)c4oc13)C=CC(C)(C)O2
inactive: [1] -0.0194 | [2] 0.182 | [5] -0.0746 | [6] 0.15

CC1C(=O)CC2CC1C2(C)C (stereo not given)
active: [1] -0.106
inactive: [2] 0.0655 | [5] 0.091 | [6] 0.103

NC(=O)c1ccccc1NC(=O)c1cc2ccccc2o1
inactive: [1] 0.112 | [2] 0.167 | [5] 0.0735 | [6] 0.103

O=C(O)CCCCCCCCCCCCC1C=CCC1 (stereo not given)
inactive: [1] 0.109 | [2] -0.0641 | [5] 0.133 | [6] 0.00345

CO[C@H]1C[C@H](O[C@@H]2/C(C)=C/C[C@@H]3C[C@@H](C[C@]4(CC[C@H](C)[C@@H](C5CCCCC5)O4)O3)OC(=O)[C@@H]3C=C(C)/C(=N/O)[C@H]4OC/C(=C\C=C\[C@@H]2C)[C@]43O)O[C@@H](C)[C@@H]1O
inactive: [1] 0.0971 | [2] 0.0732 | [5] 0.0965 | [6] 0.0106

CCC(C)[C@H]1O[C@]2(CC[C@@H]1C)CC1C[C@@H](C/C=C(\C)[C@@H](O[C@H]3C[C@H](OC)[C@@H](OC4C[C@H](OC)[C@@H](O)[C@H](C)O4)[C@H](C)O3)[C@@H](C)/C=C/C=C3\CO[C@@H]4[C@H](O)C(C)=C[C@@H](C(=O)O1)[C@]34O)O2.CO[C@H]1CC(O[C@H]2[C@H](C)O[C@@H](O[C@@H]3/C(C)=C/C[C@@H]4CC(C[C@]5(CC[C@H](C)[C@@H](C(C)C)O5)O4)OC(=O)[C@@H]4C=C(C)[C@@H](O)[C@H]5OC/C(=C\C=C\[C@@H]3C)[C@]54O)C[C@@H]2OC)O[C@@H](C)[C@@H]1O (stereo not given in full)
inactive: [9] 0.062 | [10] 0.111 | [3] 0.0727 | [4] 0.0714 | [11] -0.0408 | [12] 0.0112 | [13] -0.0851 | [14] -0.0397 | [8] -0.0072
active: [7] -0.104 | [15] -0.279 | [16] -0.285 | [17] -0.239 | [18] -0.115 | [19] -3.03 | [20] -1.99

Cc1cc(=O)c2c(O)c3c(cc2o1)OC(C)(C)CC3
inactive: [1] -0.0169 | [2] 0.014 | [5] 0.0268 | [6] 0.147

CCC[C@H]1CC2=C(C[C@@H](CC)CC3=C1C(=O)OC3=O)C(=O)OC2=O
inactive: [1] 0.0818 | [2] 0.0576 | [5] 0.117 | [6] 0.0649

Cc1sc2c(=O)n3c(nc2c1C(=O)NCCc1ccccc1)CCCCC3
inactive: [1] 0.129 | [2] 0.0568 | [5] 0.167 | [6] 0.136

CC(C)CCC[C@@H](C)C1CC[C@H]2[C@@H]3CCC4=CC(=O)C=C[C@]4(C)[C@H]3CC[C@]12C (stereo not given in full)
inactive: [1] 0.107 | [2] 0.0599 | [5] 0.105 | [6] 0.0638

c1ccc([C@@H]2CCC[C@@H]2NC2=NCCCCCCCCCCC2)cc1
inactive: [3] 0.117 | [4] 0.0677 | [7] 0.18 | [8] 0.156

CC1(C)C[C@@]23C(=O)CC[C@@H](O)C2(C)CC[C@H]13 (stereo not given in full)
inactive: [1] 0.0615 | [2] -0.0504 | [5] 0.0572 | [6] 0.0807

COc1c(O)cc(C2Oc3c(c(O)cc(O)c3[C@H]3c4c(O)cc(O)cc4O[C@H](c4ccc(O)cc4)[C@@H]3O)C[C@H]2O)cc1O (stereo not given in full)
inactive: [9] -0.000188 | [10] 0.0292 | [11] -0.0295 | [12] -0.00938 | [13] 0.0249 | [14] 0.0493 | [15] -0.0107 | [16] 0.0655 | [17] 0.0329 | [18] 0.11 | [19] 0.0402 | [20] 0.209
